The chains are these.
B1: GBRAP_128_3538 (protein)
chain: SLEEVKKRAREVMEKIKNSSVEEAYEITKEFLEELKSLSLEEVEAAIEVLEELLPELSAEKLEAIADAMREMRPTLSPEKQRLVADLQVEALNEAEEKEE
B2: GBRAP_35_5578 (protein)
chain: EDKEMLLETVRDLAEATIEAIKEGDLDLAIALLEALLRTAELAVEELANDAEALEEIAALLERVIAAIKEHLADDPRVQALLARLEALLARTKALLAAVK
B3: GBRAP_184_5199 (protein)
chain: KVLEIEVTVSNLEEAKKKMEEILAKAKEEKADLLLILDLKTSTKEIIETIMNALGKIKKEGYAPNVLVELEGDLSDENIDLAFKLADEAGVSLVIALPEE
B4: GBRAP_11_2855 (protein)
chain: KKEKLKEIAELAKKAIELLKELLKKGVDDKELQKKIKELLEKLLELVKKYLDEASVKLAKEALESFKKSLEDPENKEKYINESLAFLEVLLGDVLLEIDE
B5: GBRAP_139_3755 (protein)
chain: SKTEEAIKEIVELVKDPNATLEEIEEKVKEIAKELDEESIKKVLKAAAEAAKSLSVERIEELEERFIKILKEEGRSEDVIDFLEGEFNEAAALSAYREEL
B6: GBRAP_196_5419 (protein)
chain: SLVQEARKINEEAEKRLKATDKEVTVVVSTGDLERHREAVEKAIDYAKEHPDELVLLVFMDDLETALEAARYAKELAEKEGVDLVVEVASRELEEHPDEE
B7: GBRAP_14_3875 (protein)
chain: MEEIKKIIDDMVAEIVAFVKEVSPEIAPEVEKRLNEIREKTLARIEETGDPLAAFDAMEEEMIAAMEEITADLPEEDRTAILAELRVRLAEARYRIDEVL
B8: GBRAP_150_3934 (protein)
chain: DLEELLLLAESVADLLDLALNEGIDRLKALKRAQELLKDLIKEADEELKEIAKKAQELIKKAIKLEEEGGEEKEIKKLLKKAQELAKELAKELEKKIEEE
B9: GBRAP_11_2819 (protein)
chain: MDEVVKELIEVLKKLAEAADKYLKEDVGDEELLKKIEELAKKALELAKKLNDPAVIREAQAILDTVEEAKKDPANREQYVANARAGARTLLANLEEEAEE
B10: GBRAP_35_5522 (protein)
chain: DSDTLTVEMLVATIEDLTLAVPDMDVETAVQIATQLIKAAEELAKDIKNNVEGLKKLRDALAKLRDALEKHYGDDPLAQQVIAQIDKLIAEIDKMIKEAK
B11: GBRAP_95_7082 (protein)
chain: EEDLETLEDLAQTAIDLYEAGFEEQAARAAKAAAEELEELGYKVADKELLTKLLTYAADLAPKYFDEEEIERWLKIAEATGAPQSIIDALRAALAAKKAA
B12: GBRAP_125_2963 (protein)
chain: SEEEDLKALATLAKALGFDEDDVAEAVELARKFGIKNTVIALFLAEGYEEVAELVEKLTEEEVREVLKELAKEIEANPDLTPEEVVELAKKLLEKKIAKK
B13: GBRAP_39_5685 (protein)
chain: EEEEEDENVVSYLEGLAAARLYETGKSLEELFEEAKKILKALAKEEPELKELIEELIELAEKKGDEAKLALIGIAVLVEEGTPLEEIKENIEKVINYFKK
B14: GBRAP_39_5686 (protein)
chain: EEEEENEDVVSYLEGLAAKYLYETGKSLEEAFEEAKKILLKLAEEHPELKELIEKLIELAEKKGEEAKLALIGIAVLVKQGTPLEEIKENIEKVIAYFES
B15: GBRAP_125_3124 (protein)
chain: AEAQALADLAAVLKALGFDDEDVAEAVELAAAHSIRGTLYAALLALGDEEGADLVAKLTEEQTKEVVAAVNAWLKAHPDATPEEVKEKLLALLKEAVAAS
B16: GBRAP_160_4816 (protein)
chain: MEKVEELLKEAEEDLLDTAEASKDLPIEDRAALLRAEGYTSILELKEELNLSDETEDKLVAIVDELVARLLANPDLTPEEVLALVKEAYEKMKKIVLEEA
B17: GBRAP_11_2768 (protein)
chain: KKEELKKAAELAEKAAKTVEKLLKEGVDNEELLKEIEELLKELKKLTEKYGNEDMKKLVKIAEELLEEIKKDPENAEEYAKELKATLDVLAGQYLLEAEE
B18: GBRAP_128_3156 (protein)
chain: SVEEVRKKTRELLEKIKESDDETARELARELFELIGTLSPEEAEAAVEVILERLPELSEEKLEILADVAREMMPKYDPYKANLLAEVEVEALNEAEELEE
B19: GBRAP_160_4781 (protein)
chain: SEKKEKLKKAIEEAAKEIKEAIDTESPEQVLTVVRGEGGDILQEAEELGIDNEEALEGLDKGIKELEAAMKAAADASPEEKKAIVDKAKEKMIETLDKLT
B20: GBRAP_52_5905 (protein)
chain: MRARLRADLEEIIAAVRAGDLEAARAKARELAETYDDEELELAAEELAALVLEAPREDLPAWWRTAEIIAEALEEAGRDEVLADLVLSRTAAAIHEVLQR
B21: GBRAP_184_5056 (protein)
chain: MIHEKVIKAETLEELEEKLEELEEELKDFKGELIVHVEIPEFTEEMIELIIERLKRILENGYVSSVTLGLDGKMSEEVVDLAIKLADEAGIKLVIALEEE
B22: GBRAP_14_3829 (protein)
chain: MEEIEAVIEEAREDLIELFEEIVPEKAEELAEAVEEVFEELKRRIKETGNVEEAIEEARERLKEEAKKILADEPEEIRNLVLAAIDIEFAELEEEIEELL
B23: GBRAP_160_4075 (protein)
chain: SKETEELKKEIKEIAEEAIEFIKESNLENQIAIAEMMAGDILMLVFEAPFISDEDEERIDKILDKYVELLKENKDWSLEEKEEIIKEMAEEVIKEVEKAS
B24: GBRAP_11_2853 (protein)
chain: KKEKLKEIAELAEEAIKLLEELLKKGVDDEELQKKILEKLKELLELVKKYLDEADVKLAEYALESFEKSLKDPENAEEYVNEALAFLRVLLGNVLLEIDE
B25: GBRAP_78_6627 (protein)
chain: EVEELLEKALEKVEEAAKLATKIPSEKAIDILDELIDAFEYLEEAIEEGGDLEKIEKALKELKKALELIKEQNDPKLEPLKKEVEEAIKLLEKAKKKIKE
B26: GBRAP_177_5010 (protein)
chain: SRLAEIEAAADDPEALLALVAATDLRELSREELLALLRALARAIAREGPRPELLEAAVRVAVALITDHGVSLAEVVAILIEHADPDTVEEVVERVAERLA
B27: GBRAP_39_5638 (protein)
chain: SREEEAEETFDYLEALGAKLLSERGISLDELLEEEYKYAREAFKDDPELLAAIDELYELALKGDDTDKLAAAGAFSLVREGKSKEEVLEAVELLIYYLKS
B28: GBRAP_160_4650 (protein)
chain: EERKEKLKERIKELIEEAYEMMKGETHEERIAIARVMGGDIILELDEDEGVSDEAIEEVDKIMDEFVATLEANPDLTDEEIRALLEEMLKKIFEIIDKYT
B29: GBRAP_9_7158 (protein)
chain: MDELVAKLREVIEDAFEEIKEVVPEEVKPIVEKLREEAEKRLEELEEDPEATPEELVEEAKRILREFRERMKKEVDEETAKIVDAIVDTAELEIEEIEEE

The full ranking holds about 4,500 sequences; the median of “median log2 fold change of GCK-ALFA target abundance (FLAG IP / Myc IP barcode read proportion)” is about 0.078, and the lowest 2% start at about -0.6. The entries come from a sample that favours the lowest values as a whole.

GABARAP, O95166, sequence (O95166 whole entry, the tested form may be a part): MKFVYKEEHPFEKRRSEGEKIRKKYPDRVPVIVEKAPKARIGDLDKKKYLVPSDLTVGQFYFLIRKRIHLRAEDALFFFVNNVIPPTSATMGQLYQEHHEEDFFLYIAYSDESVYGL

This assay concerns the target GABARAP, O95166. Description: median log2 fold change of GCK-ALFA target abundance (FLAG IP / Myc IP barcode read proportion) (log2 ratio); each designed protein is fused to an ALFA-tag nanobody in HEK293 cells to bring the named protein to FLAG-tagged glucokinase (GCK); Myc marks an untargeted standard; higher = target protein stabilised (more abundant). Conditions: target protein: 3xFLAG-MCP-GCK-ALFA reporter; HEK293 landing pad (RPLP). The gist of the method:
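HEK293 landing-pad cells received a recombined binder library fused to the ALFA nanobody and were induced with 2 μg mL^−1 doxycycline, then transfected with a plasmid encoding a FLAG-tagged target and a Myc-tagged standard. Lysates were collected after 48 h for anti-FLAG and anti-Myc immunoprecipitation, and the circular RNA barcodes were reverse transcribed, amplified and sequenced. Target abundance for each binder is the median log2 ratio of FLAG to Myc barcode read proportions. Barcodes had to reach a proportion of at least 10^−7 in both replicates, each binder needed at least 3 barcodes per replicate, a pseudocount of 10^−6 was applied, and the two replicates were pooled.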
B1: the “median log2 fold change” value was 0.273.
The figure for B2 is -0.85.
The figure for B3 is -0.0295.
The figure for B4 is 0.193.
For B5, the “median log2 fold change” value was found to be 0.234.
The figure for B6 is 0.0489; for B7 it is 0.256.
In the case of B8, the “median log2 fold change” value worked out at 0.0862.
The figure for B9 is 0.324.
The figure for B10 is -0.0356; for B11 it is 0.268; for B12 it is -0.725.
The figure for B13 is -0.604; for B14 it is 0.293; for B15 it is -0.452.
As for B16, the “median log2 fold change” value turned out to be 0.0572.
Consider B17, for which the “median log2 fold change” value is 0.117.
The figure for B18 is -0.269; for B19 it is 0.333; for B20 it is -0.658.
The figure for B21 is 0.234; for B22 it is -0.798; for B23 it is -0.29.
The figure for B24 is 0.174.
For the molecule B25, the “median log2 fold change” value was -0.061.
On to B26, for which the “median log2 fold change” value was found to be 0.0662.
On to B27, for which the “median log2 fold change” value was 0.2.
As for B28, the “median log2 fold change” value is -0.715.
B29: the “median log2 fold change” value stood at 0.0143.

(Values after the supplement of paper PMC12632987.)
